PubChem BioAssay (NCATS)
Records with an inconclusive call do not appear. Unmarked numbers belong to inactive results. Activity calls are given as the source filed them. Calls follow the shape of the dose curve; as a rule, active = well fitted inhibition curve with a large enough effect; inconclusive = small, poorly fitted or top-dose-only effect; inactive = flat fitted curve, though single readings scatter.

target: Voltage-gated inwardly rectifying potassium channel KCNH2 (Homo sapiens) (UniProt Q12809); assay: qHTS Assay for Small Molecule Inhibitors of the Human hERG Channel Activity (AID 588834); conditions: U2OS BacMam hERG, FluxOR thallium flux fluorescence; series mostly up to 46.1 µM; activity change, negative = inhibition: at the top concentration;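 also: lower thallium flux fluorescence means stronger hERG block; nearly all actives have a fitted effect of over 50% in size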; as to activity change, negative = inhibition: top concentration of the series differs between compounds
Summary of the method: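 hERG block measured as reduced thallium-dye (FluxOR) fluorescence after stimulation buffer addition, read over 2 min. Cells were hERG-BacMam-transduced U2OS exposed to compound ~10 min […]; concentration-response fitted with Hill equation for AC50.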
% is scaled to controls: 0 for no effect and ±100 for the full control effect; potency is read from the fitted curve at half-maximal effect.

Chain of Voltage-gated inwardly rectifying potassium channel KCNH2 (Homo sapiens) (Q12809 whole entry, looked up): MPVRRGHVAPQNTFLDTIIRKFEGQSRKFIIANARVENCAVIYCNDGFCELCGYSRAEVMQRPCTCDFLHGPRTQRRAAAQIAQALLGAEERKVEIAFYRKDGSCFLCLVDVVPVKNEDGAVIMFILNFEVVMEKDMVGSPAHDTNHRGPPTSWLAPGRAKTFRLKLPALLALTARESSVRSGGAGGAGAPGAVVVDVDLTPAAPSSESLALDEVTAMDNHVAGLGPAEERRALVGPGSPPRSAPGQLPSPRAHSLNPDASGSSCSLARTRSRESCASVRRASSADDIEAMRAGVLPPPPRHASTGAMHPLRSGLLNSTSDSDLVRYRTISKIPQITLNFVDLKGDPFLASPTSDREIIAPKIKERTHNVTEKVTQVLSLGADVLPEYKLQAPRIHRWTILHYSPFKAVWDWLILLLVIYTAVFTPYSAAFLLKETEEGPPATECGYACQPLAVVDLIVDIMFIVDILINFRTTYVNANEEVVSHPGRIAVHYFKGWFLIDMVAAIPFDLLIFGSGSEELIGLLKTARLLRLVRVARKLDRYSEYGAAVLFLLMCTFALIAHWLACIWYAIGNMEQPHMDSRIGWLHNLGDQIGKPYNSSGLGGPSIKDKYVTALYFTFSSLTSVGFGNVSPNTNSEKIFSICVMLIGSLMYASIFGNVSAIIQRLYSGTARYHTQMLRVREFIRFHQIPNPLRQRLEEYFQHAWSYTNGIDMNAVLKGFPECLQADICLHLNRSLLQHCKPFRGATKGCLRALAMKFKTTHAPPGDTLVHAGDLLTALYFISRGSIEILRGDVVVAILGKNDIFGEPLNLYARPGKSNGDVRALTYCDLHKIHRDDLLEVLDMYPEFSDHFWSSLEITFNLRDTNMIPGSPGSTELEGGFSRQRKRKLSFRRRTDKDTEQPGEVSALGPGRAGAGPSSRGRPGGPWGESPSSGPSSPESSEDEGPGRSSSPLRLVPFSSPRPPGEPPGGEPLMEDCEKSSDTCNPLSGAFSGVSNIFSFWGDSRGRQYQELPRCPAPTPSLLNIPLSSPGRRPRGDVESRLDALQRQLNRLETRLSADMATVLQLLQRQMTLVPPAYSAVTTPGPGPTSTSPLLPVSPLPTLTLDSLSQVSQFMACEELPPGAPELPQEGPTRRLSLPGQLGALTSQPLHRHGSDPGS

Question: For `COC(=O)Nc1nc2ccc(Sc3ccccc3)cc2[nH]1`, which “activity change, negative = inhibition” value is on record?
Answer: -2.7% [at 20.6 µM]

Question: `CCc1c2c(nc3ccc(OC(=O)N4CCC(N5CCCCC5)CC4)cc13)-c1cc3c(c(=O)n1C2)COC(=O)[C@]3(O)CC` was tested. Which “activity change, negative = inhibition” value did it give?
Answer: 6.8%

Question: `Cn1nnc2c(C(N)=O)ncn2c1=O` was tested. Which “activity change, negative = inhibition” value did it give?
Answer: 2.6%

Question: With `CC(C)Cn1cnc2c(N)nc3ccccc3c21` as the molecule, how does the “activity change, negative = inhibition” value read?
Answer: -1.91%

Question: Which “activity change, negative = inhibition” value does the source give for `OCc1ccc(-c2nn(Cc3ccccc3)c3ccccc23)o1` here?
Answer: -11%

Question: With `CCCN[C@H]1CCc2nc(N)sc2C1` as the molecule, how does the “activity change, negative = inhibition” value read?
Answer: -0.859%

Question: Which “activity change, negative = inhibition” value does the source give for `CC(=O)[C@H]1CC[C@H]2[C@@H]3CC=C4C[C@@H](O)CC[C@]4(C)[C@H]3CC[C@]12C` here?
Answer: 4.88%

Question: With `O=C(O)c1cccnc1` as the molecule, how does the “activity change, negative = inhibition” value read?
Answer: 11.9%

Question: Which “activity change, negative = inhibition” value does the source give for `CCOC(=O)c1ccc(OC(=O)CCCCCN=C(N)N)cc1` here?
Answer: -2.06% [at 20.6 µM]

Question: For `CC(N)C12CC3CC(CC(C3)C1)C2` (stereo not given), which “activity change, negative = inhibition” value is on record?
Answer: -9.24%

Question: `NC(=O)c1cccnc1` was tested. Which “activity change, negative = inhibition” value did it give?
Answer: -12%

Question: For `CCN(C)C(=O)Oc1cccc([C@H](C)N(C)C)c1`, which “activity change, negative = inhibition” value is on record?
Answer: 8.72%

Question: With `CC(C)(C#N)c1cc(Cn2cncn2)cc(C(C)(C)C#N)c1` as the molecule, how does the “activity change, negative = inhibition” value read?
Answer: -1.55%

Question: Which Potency does the source give for `CCOC(=O)c1ccc(C#Cc2ccc3c(c2)C(C)(C)CCS3)nc1` here?
Answer: 8.91 µM (active)

Question: `COc1ccccc1OCC(O)COC(N)=O` (stereo not given) was tested. Which “activity change, negative = inhibition” value did it give?
Answer: -6.16% [at 20.6 µM]

Question: For `CO[C@@H]1[C@@H](OC(N)=O)[C@@H](O)[C@H](Oc2ccc3c(O)c(NC(=O)c4ccc(O)c(CC=C(C)C)c4)c(=O)oc3c2C)OC1(C)C`, which “activity change, negative = inhibition” value is on record?
Answer: 22.6% [at 20.6 µM]

Question: Which “activity change, negative = inhibition” value does the source give for `CCCCOc1ccc(CC(=O)NO)cc1` here?
Answer: -3.84% [at 20.6 µM]

Question: Which “activity change, negative = inhibition” value does the source give for `Nc1nc(F)nc2c1ncn2[C@@H]1O[C@H](CO)[C@@H](O)[C@@H]1O` here?
Answer: 15.7%

Question: For `Clc1ccccc1CN1CCc2sccc2C1`, which Potency is on record?
Answer: 14.1 µM (active)

Question: Which “activity change, negative = inhibition” value does the source give for `NC(=O)c1cccc(N)c1` here?
Answer: -8.46%
